D1 potentiator – Potentiators of Human D1 Dopamine Receptor: qHTS; D(1A) dopamine receptor (Homo sapiens), P21728; HEK293 TREx D1 cells, calcium flux, dopamine EC20 potentiation; potentiation, % at 10 µM; 360,000 compounds, 0.036% hits; AID 504651, 2011; in the data active = potentiation above about 30%; note: 0% is about no effect
Target sequence (P21728 whole entry, looked up): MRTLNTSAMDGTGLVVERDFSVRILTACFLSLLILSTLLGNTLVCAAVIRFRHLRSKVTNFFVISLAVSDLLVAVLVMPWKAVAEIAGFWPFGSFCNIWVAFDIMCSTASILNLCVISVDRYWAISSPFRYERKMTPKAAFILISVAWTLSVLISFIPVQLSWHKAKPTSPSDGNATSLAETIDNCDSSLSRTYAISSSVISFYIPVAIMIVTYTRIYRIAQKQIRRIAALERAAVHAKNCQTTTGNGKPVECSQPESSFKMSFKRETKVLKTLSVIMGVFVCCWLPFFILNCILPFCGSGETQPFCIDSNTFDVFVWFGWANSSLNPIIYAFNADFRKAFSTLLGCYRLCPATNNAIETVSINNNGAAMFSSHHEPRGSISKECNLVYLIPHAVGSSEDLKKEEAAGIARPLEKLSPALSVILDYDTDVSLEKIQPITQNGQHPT
D1 antag – Antagonist of Human D 1 Dopamine Receptor: qHTS. HEK293 TREx D1 cells, calcium flux, dopamine EC80; stronger effect = lower value. activity change, negative = inhibition, % at 10 µM. 360,000 compounds, 3.2% hits. AID 504652, 2011; in the data active = activity change below about -30%; note: % is set by controls: 0 for no effect and ±100 for the full control effect
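Compound effects on dopamine-evoked calcium signalling were measured in tetracycline-induced HEK293 Trex D1 cells. Dopamine at EC80 followed a 180 s compound pre-read, and fluorescence was tracked kinetically for 180 s more.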
TRHR agonist – qHTS for Small Molecule Agonists and Allosteric Enhancers of Human TRH Receptor: Primary Screen for Agonists; Thyrotropin-releasing hormone receptor (Homo sapiens), P34981; TRHR cells, calcium flux fluo-8, FDSS agonist mode; 360,000 compounds, 0.18% hits; activation, % at 2 µM; note: 0% is about no effect
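Steps: seed TRHR cells overnight; add fluo-8 no-wash Ca dye, RT 30 min–1.5 h; record 10 s baseline; pin-transfer compounds; monitor fluorescence 1 cycle/s for the agonist window. Calcium increases flag candidate agonists.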
TRHR enhancer – qHTS for Small Molecule Agonists and Allosteric Enhancers of Human TRH Receptor: Primary Screen for Enhancers | TRHR cells, fluo-8 calcium fluorescence, EC20 TRH enhancement | 360,000 compounds, 0.66% hits | enhancement, % at 2 µM | Thyrotropin-releasing hormone receptor (Homo sapiens), P34981; in the data active = enhancement above about 30%; note: 0% is about no effect
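Enhancer read-out: after compound pinning and an initial kinetic agonist-mode read, an EC20 of TRH (10 nM final) was injected and fluo-8 calcium signal (Ex 480/Em 530) followed at 1 s/cycle for 100 cycles in TRHR-expressing cells.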
D1 ag – Allosteric Agonists of the Human D1 Dopamine Receptor: qHTS. D(1A) dopamine receptor (Homo sapiens), P21728. HEK293 T-REx D1 cells, calcium flux, agonist mode. activation, % at 2 µM. 360,000 compounds, 1% hits. AID 504660, 2011; note: 0% is about no effect
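Agonism was scored from calcium flux recorded over 180 s (1 read/s) after pintool compound addition, following a 10-cycle baseline. Cells were inducible force-coupled HEK293 TREx D1, plated overnight at 30 C and loaded with no-wash calcium dye.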
* marks the source's active call; other numbers are inactive results; x = no result given. In the library only some 4.6% were active in any assay of this set; here they are far more common. Cut-off read from the data, not from the text of the source, unless noted: active = activation above about 30%; inactive = the rest.

SMILES	D1 potentiator	D1 antag	TRHR agonist	TRHR enhancer	D1 ag
C/C=N/NC(=O)CCNC(=O)c1ccccc1	-5	-7	-1	33*	1
COc1ccc(Cc2nc(-c3ccc(-n4cccc4)cc3)no2)cc1	-1	2	2	-1	14
CCOC(=O)N1CCN(C(=O)CSc2nc3c([nH]c4ccccc43)c(=O)n2CC)CC1	4	-36*	-1	0	0
Cc1nn(-c2ccccc2)c(-n2cccc2)c1C(=O)NCCc1ccc(Cl)cc1	0	-29	-1	4	68*
CN1CCN(S(=O)(=O)c2ccc(N(C)Cc3cccs3)nc2)CC1	-10	-38*	-1	4	6
CCn1cc(C(=O)NCCc2ccc(OC)c(OC)c2)c(=O)c2cc(S(=O)(=O)N3CCC(C)CC3)ccc21	4	-7	1	-9	2
CSCCC(NS(=O)(=O)c1ccc2c(c1)oc(=O)n2C)C(=O)N1CCN(c2cc(Cl)ccc2C)CC1 (configuration not stated)	0	-9	0	-3	2
CCCc1cc(=O)oc2cc(C)cc(O)c12	-12	-8	5	-3	19
O=c1c(S(=O)(=O)c2ccccc2)cn(Cc2cccc(F)c2)c2cc(N3CCOCC3)c(F)cc12	6	11	0	0	0
CCCN1C(=O)S/C(=C\c2ccc(N3CCOCC3)o2)C1=O	10	14	20	11	34*
Fc1ccc(CNCCCSc2nnnn2-c2ccccc2)cc1	5	-43*	-1	6	161*
Cc1c(C(=O)N(Cc2ccc(Cl)cc2)CC2CCCO2)oc2ccc(F)cc12 (configuration not stated)	3	3	2	0	15
Cc1ccc(C(=O)NCC(=O)OCc2c(F)cccc2Cl)cc1	-3	4	0	10	4
COCCCn1c(=O)c2sccc2n2c(CCCC(=O)NCc3ccc(OC)cc3)nnc12	-2	-31*	0	1	4
COC(=O)c1ccc(NC(=O)CN2CCN(S(=O)(=O)c3cc(Cl)ccc3OC)CC2)cc1	-6	2	-2	0	38*
COc1ccc(C(=O)Nc2nnc(SCC(=O)Nc3ccc(NC(C)=O)cc3)s2)c(OC)c1	-2	-2	0	4	3
COc1cccc(CNCc2ccc(OC)c3ccccc23)c1OC	-9	-41*	-1	2	50*
Cc1nc2ccc([N+](=O)[O-])cc2c(=O)n1Cc1cccc(F)c1	-6	2	-1	-18	4
CCN(CC)CCOC(=O)c1ccc(NC(=O)CCCN2C(=O)/C(=C/c3cccs3)SC2=S)cc1	-22	-77*	2	0	10
COc1ccc(-n2cc(C(=O)N(C)c3cc(C)ccc3OC)c3ccccc3c2=O)cc1	-2	0	0	2	7
CCOc1ccccc1CNC(=O)c1cn(-c2ccc(OC)cc2)c(=O)c2ccccc12	-4	-12	0	4	1
CCOC(=O)C1=C(COC(=O)c2ccc(OC)c(OC)c2OC)NC(=O)NC1C (configuration not stated)	-3	-44*	-1	-5	11
CCOC(=O)c1ccc(NC(=O)Cn2nc(C)c3ccccc3c2=O)cc1	40*	-10	0	30*	0
O=c1[nH]c(SCCOc2ccccc2F)nc2ccccc12	-8	-24	1	-1	0
COc1ccc2nc(SCC(=O)N3CC(=O)Nc4ccccc43)c(C#N)cc2c1	-3	-30*	9	-9	32*
SMILES	D1 potentiator	D1 antag	TRHR agonist	TRHR enhancer	D1 ag
CCCCn1c(=N)n(CC(=O)c2ccc(Br)s2)c2ccccc21	-3	20	2	3	44*
COc1cccc(CNS(=O)(=O)c2c(C(=O)N3CCC(C)CC3)c(C)n(C)c2C)c1	0	12	0	-6	-1
CCOc1ccc2nc(NC(=O)C(CC)Sc3nc(C)cc(=O)[nH]3)sc2c1 (configuration not stated)	-4	-42*	-1	0	0
C=CCN1C2CCCC1CC(NC(=S)Nc1ccc(Cl)cc1)C2 (configuration not stated)	-1	-84*	2	3	23
Cc1c2cnn(CC(=O)N3CCN(c4ccc(F)cc4)CC3)c(=O)c2c(C)n1Cc1ccc(F)cc1	-3	10	1	-3	15
N#C/C(=C\c1coc2ccccc2c1=O)C(N)=S	6	11	-1	1	3
N#C/C(=C/c1ccc(N2CCCCC2)o1)C(=O)Nc1ccc2ccccc2c1	-8	-38*	106*	-14	313*
O=S(=O)(c1ccc2c(c1)OCCO2)N1CCN(S(=O)(=O)c2cc(F)c(F)cc2F)CC1	2	-5	0	-1	3
COc1ccc(CCn2c3c(c(=O)[nH]c2=O)C(NC(=O)c2ccccc2)(C(F)(F)F)C(=O)N3)cc1OC (configuration not stated)	-4	4	0	1	1
COc1ccc(-c2ccc(=O)n(CC(=O)NCCc3ccccc3)n2)cc1	-2	3	-1	1	0
COc1cccc(C(=O)N2CCN(CCc3ccncc3)CC2)c1	-1	4	0	-6	-1
COc1cc(C(=O)NNC(=S)NC(=O)c2ccc(Cl)cc2)cc(OC)c1OC	-1	-5	10	12	60*
COC(=O)c1cc2oc3ccccc3c2n1Cc1ccc(Cl)cc1	0	22	1	-3	13
CCCCNC(=O)c1ccc2c(SCC(=O)O)c3c(nc2c1)CCCC3	-7	-24	0	-6	6
Cc1ccccc1CN(C)CC(=O)Nc1cccc(S(=O)(=O)N(C)c2ccccc2)c1	-12	-41*	1	-4	14
Cc1cccc(NC(=O)CCN2CCCC(C)C2)c1 (configuration not stated)	-9	-72*	0	0	2
Cc1ccc(NCc2cccn2-c2nnc(N3CCCCCC3)s2)cc1	9	10	-1	9	1
CCc1ccc(S(=O)(=O)c2nnn3c2nc(NC(C)C)c2sccc23)cc1	-7	-33*	0	-10	3
CN(c1ccc(C(=O)Nc2ccc(CC#N)cc2)cc1)S(C)(=O)=O	-3	-34*	1	3	3
COC(=O)C1=NN(C(=O)c2ccc(C)cc2)C(O)(c2ccc(Cl)cc2)C1 (configuration not stated)	-7	-3	6	4	57*
CC(=O)Nc1ccc(NC(=O)COc2ccc(Br)cc2C)cc1	6	-18	0	2	6
CC(=O)c1c(C)[nH]c(C(=O)Nc2ccc(Cl)cc2)c1C	-9	-63*	-1	36*	33*
C/C=C/C(=O)Nc1cccc(C2=NOC3(C2)C[C@@H](C(N)=O)N(C(=O)/C(C)=C/C)C3)c1 (some centres not stated)	2	-31*	0	-1	2
OCCN(CCO)CC(O)COc1ccc(C23CC4CC(CC(C4)C2)C3)cc1 (configuration not stated)	2	23	0	2	31*

Screening results: PubChem BioAssay, National Center for Advancing Translational Sciences (NCATS)
